Assay [1] in a line: qHTS RealTime-Glo MT Cell Viability Assay in HepG2 cells - 32 hour (AID 1224877). Note: nearly all actives have a fitted effect of over 55% in size. In short, it runs like this:
(§1)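 Real-time, nonlytic viability: 600 HepG2 cells/well mixed with NanoLuc enzyme plus prosubstrate; 5 h settle, compound (DMSO) added by pintool; luminescence monitored over 40 h at 37 C.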

A short description of assay [2]: A CellTox Green Cytotoxicity Assay to monitor cytotoxicity in HepG2 cells - 24 hour (AID 1224878). Note: nearly all actives have a fitted effect of over 45% in size. Note: potency is the fitted concentration of half-maximal effect. The method, boiled down: (§2)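 Cytotoxicity was tracked as dead-cell DNA fluorescence in HepG2 cells treated with test compounds at 37 C; each time-point value comes from one kinetic series spanning 0, 8, 16, 24, 32 and 40 h.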
The nature of assay [3]: A CellTox Green Cytotoxicity Assay to monitor cytotoxicity in HepG2 cells - 40 hour (AID 1224879). Note: nearly all actives have a fitted effect of over 40% in size. Note: potency is the fitted concentration of half-maximal effect. In short, it runs like this:
as §2

Assay [4] in a line: qHTS RealTime-Glo MT Cell Viability Assay in HEK293 cells - 0 hour (AID 1224880). Note: top concentration of the series differs between compounds; nearly all actives have a fitted effect of over 45% in size. In short, it runs like this:
(§3)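 Kinetic, non-lysing viability readout. Seed HEK293 (600/well) with reagent, incubate 5 h at 37 C/5% CO2, pin 23 nL compound in DMSO, incubate at 37 C, read luminescence at 0, 8, 16, 24, 32, 40 h.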

Assay [5] in a line: A CellTox Green Cytotoxicity Assay to monitor cytotoxicity in HEK293 cells - 32 hour (AID 1224881). Note: nearly all actives have a fitted effect of over 40% in size. In short, it runs like this: (§4)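 Real-time, in one plate: 600 HEK293 cells/well with dead-cell DNA dye, pinned compound after 5 h, 37 C incubation over 40 h; viable cells give no appreciable fluorescence.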
Assay [6] is described as follows: A CellTox Green Cytotoxicity Assay to monitor cytotoxicity in HepG2 cells - 0 hour (AID 1224882). Note: nearly all actives have a fitted effect of over 35% in size. Note: potency is the fitted concentration of half-maximal effect. The method, boiled down: as §2
Assay [7] is described as follows: A CellTox Green Cytotoxicity Assay to monitor cytotoxicity in HepG2 cells - 32 hour (AID 1224883). Note: nearly all actives have a fitted effect of over 50% in size. Note: potency is the fitted concentration of half-maximal effect. In short, it runs like this: as §2
Assay [8] is described as follows: A CellTox Green Cytotoxicity Assay to monitor cytotoxicity in HEK293 cells - 8 hour (AID 1224884). Note: nearly all actives have a fitted effect of over 35% in size. The method, boiled down: as §4
Assay [9] can be described thus: qHTS RealTime-Glo MT Cell Viability Assay in HepG2 cells - 16 hour (AID 1224885). Note: nearly all actives have a fitted effect of over 50% in size. The method, boiled down: as §1
For orientation: In qHTS, concentration-response curves come from the screen itself.

Assay [10] can be described thus: qHTS RealTime-Glo MT Cell Viability Assay in HEK293 cells - 24 hour (AID 1224886). Note: top concentration of the series differs between compounds; nearly all actives have a fitted effect of over 50% in size. The method, boiled down: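 Cells + reagent dispensed (600 cells/well, HEK293) → 5 h at 37 C/5% CO2 → 23 nL compound in DMSO pinned → 40 h at 37 C → luminescence read at 0, 8, 16, 24, 32, 40 h.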
Assay [11] in a line: qHTS RealTime-Glo MT Cell Viability Assay in HEK293 cells - 8 hour (AID 1224887). Note: top concentration of the series differs between compounds; nearly all actives have a fitted effect of over 50% in size. In short, it runs like this: as §3
Assay [12] can be described thus: A CellTox Green Cytotoxicity Assay to monitor cytotoxicity in HEK293 cells - 16 hour (AID 1224888). Note: nearly all actives have a fitted effect of over 35% in size. The method, boiled down:
as §4

Assay [13] is described as follows: qHTS RealTime-Glo MT Cell Viability Assay in HepG2 cells - 0 hour (AID 1224889). Note: nearly all actives have a fitted effect of over 50% in size. The method, boiled down: as §1
The nature of assay [14]: A CellTox Green Cytotoxicity Assay to monitor cytotoxicity in HepG2 cells - 8 hour (AID 1224890). Note: nearly all actives have a fitted effect of over 45% in size. Note: potency is the fitted concentration of half-maximal effect. The method, boiled down:
as §2

A short description of assay [15]: qHTS assay to identify small molecule antagonists of the estrogen receptor alpha (ER-alpha) signaling pathway using the BG1 cell line in the presence of 0.1 nM 17-beta-estradiol - cell viability counter screen (AID 1259241). Note: nearly all actives have a fitted effect of over 40% in size. In short, it runs like this: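 CellTiter-Fluor read (30 min, 37C) on ER-alpha/ERE-luc VM7Luc4E2 cells; 22 hr compound treatment; agonist 0.1 nM E2 final; same-well multiplex.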

Assay [16] in a line: qHTS assay to identify small molecule antagonists of the androgen receptor (AR) signaling pathway using the MDA cell line in the presence of 0.5 nM R1881 - cell viability counter screen (AID 1259242). Note: nearly all actives have a fitted effect of over 45% in size. The method, boiled down:
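Cells seeded at 3,000/well and allowed 5 hr at 37C, 0% CO2 before compound transfer and R1881 (0.5 nM final) addition; 16 hr later, live-cell protease fluorescence indicated cytotoxicity.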

Assay [17] deals with Estrogen receptor (Homo sapiens) (UniProt P03372). Description: qHTS assay to identify small molecule antagonists of the estrogen receptor alpha (ER-alpha) signaling pathway using the BG1 cell line in the presence of 0.1 nM 17-beta-estradiol (AID 1259244). Note: nearly all actives have a fitted effect of over 50% in size. The method, boiled down: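 Luciferase signal from VM7Luc4E2 ERE-reporter cells, co-dosed with test compound and 0.1 nM final 17beta-estradiol for 22 h, read with ONE-Glo.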
Sequence of Estrogen receptor (Homo sapiens) (P03372 whole entry, looked up): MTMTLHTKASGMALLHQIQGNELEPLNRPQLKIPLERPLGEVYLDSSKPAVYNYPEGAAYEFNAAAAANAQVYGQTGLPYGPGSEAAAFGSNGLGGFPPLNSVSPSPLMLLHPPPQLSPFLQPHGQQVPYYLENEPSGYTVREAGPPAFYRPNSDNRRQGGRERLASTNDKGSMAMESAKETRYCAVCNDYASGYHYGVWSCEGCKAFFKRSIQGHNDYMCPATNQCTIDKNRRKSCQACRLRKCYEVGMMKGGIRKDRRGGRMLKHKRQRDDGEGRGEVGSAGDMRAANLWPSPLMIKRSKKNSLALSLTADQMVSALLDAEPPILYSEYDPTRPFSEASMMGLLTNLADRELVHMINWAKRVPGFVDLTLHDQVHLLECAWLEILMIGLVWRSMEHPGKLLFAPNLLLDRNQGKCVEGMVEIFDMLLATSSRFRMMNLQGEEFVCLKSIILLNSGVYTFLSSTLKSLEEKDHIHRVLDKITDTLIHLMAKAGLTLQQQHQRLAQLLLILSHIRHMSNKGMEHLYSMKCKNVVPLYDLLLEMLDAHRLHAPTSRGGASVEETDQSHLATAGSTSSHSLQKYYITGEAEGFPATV

Assay [18] can be described thus: qHTS assay to identify small molecule phospholipidosis (PLD) inducers (AID 1259344; active = well fitted curve in the direction sought with a large enough effect; an effect the other way counts as inactive or inconclusive). The method, boiled down: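 Cells (HepG2, 900 per well) attach for 4 h, receive LipidTOX Red and compound together, incubate 24 h at 37 C, are fixed 30 min with paraformaldehyde/Hoechst, then imaged at one site per well.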
A short description of assay [19]: qHTS assay to identify small molecule HDAC inhibitors (AID 1259364). In short, it runs like this: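 HCT-116 wt cells, 1,500/well, overnight attach. Compounds (DMSO) 2 h, 37 °C. HDAC-Glo I/II, 30 min RT. Luminescence.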
The nature of assay [20]: A CellTox Green Cytotoxicity Assay to monitor cytotoxicity in HepG2 cells - 16 hour (AID 1224876). Note: nearly all actives have a fitted effect of over 45% in size. Note: potency is the fitted concentration of half-maximal effect. The method, boiled down:
as §2

Values without a mark were called inactive. Results filed as inconclusive are left out. The source made the active and inactive calls. Unless noted, calls come from the whole dose curve; as a rule, active = well fitted curve in the direction sought with a large enough effect in the repeat runs; inconclusive = weak or mixed curves; inactive = no such curve, though single readings can be large; an effect the other way counts as inactive or inconclusive.
% is set by controls: 0 for no effect and ±100 for the full control effect.

For the molecule `O=c1[nH]c(=O)c2[nH]c(=O)[nH]c2[nH]1`, the activity change, negative = cytotoxic in assay [1] was 0.932% [at 6.97 µM]; in assay [9], 0.919% [at 6.97 µM]. In addition, the values for the cytotoxicity in assay [2] and in assay [6] were -0.222% [at 6.97 µM] and -5.08% [at 6.97 µM], respectively. Besides, the cytotoxicity increase was 1.9% [at 6.97 µM] in assay [3]; -13.1% [at 6.97 µM] in assay [5]; -0.415% [at 6.97 µM] in [7]; -15.5% [at 6.97 µM] in assay [8]; 1.39% [at 6.97 µM] in assay [14]. Further, the activity change, negative = cytotoxicity in assay [4] is 1.84% [at 6.97 µM]; in [10] it was 8.57% [at 6.97 µM]; in assay [11] it was 9.35% [at 6.97 µM]; in assay [13] it was -4.02% [at 6.97 µM]; in assay [15], 0.489% [at 8.39 µM]. Moreover, the activity change in assay [12] was -15.6% [at 6.97 µM, hits give high values]. Besides, in assay [16], the viability change, negative = cytotoxic was -0.67% [at 8.39 µM]. Moreover, the activity change, negative = inhibition was -0.565% [at 8.39 µM] in [17] and 11.3% [at 8.39 µM] in assay [19]. Moreover, the outcome in assay [18] was inactive.

As to `CCN(CC)C(=O)C1CN2CCc3cc(OC)c(OC)cc3C2CC1OC(C)=O` (stereo not given), the molecule was classed as inactive in [1], in [4] and in assay [9]. In addition, the Potency result in assay [2], in assay [3], in assay [5], in assay [6], in assay [7] and in assay [8] was “inactive” each time. In addition, the Potency entry in assay [10], in assay [11], in [12], in [13], in assay [14] and in assay [15] was “inactive” each time. The Potency entry in assay [16] and in assay [17] was “inactive” throughout.

Consider `BrC/C=C/CBr`, for which the activity change, negative = cytotoxic in assay [1] was -0.147% [at 15.8 µM]; in assay [9] it was 4.65% [at 15.8 µM]. Also, the cytotoxicity in assay [2] is -16.1% [at 15.8 µM]; in assay [6], -11.8% [at 15.8 µM]. The cytotoxicity increase was -17.2% [at 15.8 µM] in assay [3]; -1.01% [at 15.8 µM] in assay [5]; -16.5% [at 15.8 µM] in assay [7]; 1.66% [at 15.8 µM] in [8]; -2.29% [at 15.8 µM] in assay [14]. Moreover, the activity change, negative = cytotoxicity in assay [4] is -1.92% [at 15.8 µM]; in assay [10], 0.605% [at 15.8 µM]; in [11], -6.32% [at 15.8 µM]; in assay [13], 4.43% [at 15.8 µM]; in [15], 5.53% [at 19 µM]. Besides, the activity change in assay [12] was 4.41% [at 15.8 µM, hits give high values]. Further, in assay [16], the viability change, negative = cytotoxic is 0.0069% [at 19 µM]. Further, the activity change, negative = inhibition in assay [19] was -0.207% [at 19 µM].

Take `CCCCCCCCCCCCCCCC(=O)NCCO`: the Potency was 8.49 µM (active) in [20]; 8.49 µM (active) in [2]; 8.49 µM (active) in assay [3]; 9.52 µM (active) in assay [7]; 6.01 µM (active) in assay [14]. Besides, the result in assay [1], in assay [4], in assay [9] and in assay [18] was inactive. Further, the Potency result in assay [8], in assay [10], in assay [11], in [12], in assay [13] and in [16] was “inactive” throughout. Further, in [19], the Potency entry is “inactive”.

With `CCCCC(CC)CNC(=O)CC(C)OC(=O)CCC(=O)O` (stereo not given), the Potency was 23.9 µM (active) in assay [20], 26.8 µM (active) in [2], 26.8 µM (active) in assay [6] and 26.8 µM (active) in assay [14]. Moreover, the result in assay [1], in assay [4] and in [9] was inactive. In addition, the Potency result in assay [5], in assay [8], in assay [10], in [11], in assay [12] and in assay [13] was “inactive” each time. Besides, the Potency entry in assay [15], in assay [16], in assay [17] and in [19] was “inactive” in each case.

Take `COc1ccc(NS(=O)(=O)c2ccc(N)cc2)nn1`: the Potency result in assay [20], in assay [2], in [3], in [7], in [8] and in assay [10] was “inactive” in each case. The Potency entry in assay [11], in assay [12], in assay [13], in [14], in assay [15] and in assay [16] was “inactive” each time. The Potency result in [17] and in assay [19] was “inactive” in each case. Further, the result in assay [1], in [4], in assay [9] and in assay [18] was inactive.

In the case of `Nc1c(NC/C=C\COc2cc(CN3CCCCC3)ccn2)c(=O)c1=O`, the cytotoxicity increase is -12.5% [at 15.8 µM] in assay [20]; -13.3% [at 15.8 µM] in assay [3]; -13.1% [at 15.8 µM] in assay [7]; 3.26% [at 15.8 µM] in assay [8]; -13.1% [at 15.8 µM] in assay [14]. Also, the activity change, negative = cytotoxic is 0.449% [at 15.8 µM] in assay [1] and 3.45% [at 15.8 µM] in assay [9]. In addition, in assay [2], the cytotoxicity was -15.2% [at 15.8 µM]. The activity change, negative = cytotoxicity in [4] was 11.6% [at 15.8 µM]; in assay [10] it was 3.04% [at 15.8 µM]; in assay [11], 1.9% [at 15.8 µM]; in [13], 8.54% [at 15.8 µM]; in assay [15] it was -19.8% [at 19 µM]. The activity change in [12] was 3.09% [at 15.8 µM, hits give high values]. For the same molecule, the viability change, negative = cytotoxic in assay [16] was -4.94% [at 19 µM]. Moreover, in [18], the molecule was classed as inactive.

The values are drawn from PubChem BioAssay (Tox21).
